# CF NFkB block: inhibitors of PAF-induced NF-kB signaling, primary screen, cell-based, GFP fluorescence, uHTS | KKLEB NF-kB-GFP reporter, GFP fluorescence overnight | inhibition, % at 5 µM | actives 0.86% (n = 360,000) | AID 588850, 2011;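 active = at least 50% inhibition at 5 µM, scaled per plate between neutral and stimulator controls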;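 also: PAF is a Pseudomonas aeruginosa culture filtrate used as stimulus; plate controls were PAF-stimulated DMSO wells for no effect and unstimulated DMSO wells for full effect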
# HIF-2a inh: HIF-2a reporter inhibitors, primary screen, luminescence, 786-0 RCC cells. 786-0 RCC cells HIF-2a reporter, luciferase luminescence, overnight. inhibition, % at 18.8 µM. actives 0.72% (n = 360,000);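 active = inhibition of the luminescence signal of 40% or more relative to plate controls, in a single-dose primary screen at 18.75 µM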
# TRPM1 prom inh: inhibitors of MITF-dependent TRPM1 promoter reporter, primary screen, cell-based, SK-MEL-5, single point, luciferase; SK-MEL-5 TRPM1 promoter luciferase, 24 h; inhibition, % at 12.5 µM; actives 0.83% (n = 330,000); AID 488899, 2010;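 active = mean inhibition across replicates of 60% or more, whatever share of single replicates reaches that level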
# ABHD5-PLIN5 inh: ABHD5-PLIN5 interaction inhibitors, primary screen, cell lysate, split luciferase complementation, luminescence | Split G. princeps luciferase complementation, 4 h | AID 602281, 2012 | inhibition, % at 4 µM | Perilipin-5 (Homo sapiens) + 1-acylglycerol-3-phosphate O-acyltransferase ABHD5 (Homo … | actives 0.78% (n = 360,000);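 active = inhibition above the mean inhibition across every tested compound plus 3 SD, cut at about 22% in these data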;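 also: 0% = DMSO only wells and the 100% control is not disclosed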
# Target sequence (Q00G26 whole entry, looked up): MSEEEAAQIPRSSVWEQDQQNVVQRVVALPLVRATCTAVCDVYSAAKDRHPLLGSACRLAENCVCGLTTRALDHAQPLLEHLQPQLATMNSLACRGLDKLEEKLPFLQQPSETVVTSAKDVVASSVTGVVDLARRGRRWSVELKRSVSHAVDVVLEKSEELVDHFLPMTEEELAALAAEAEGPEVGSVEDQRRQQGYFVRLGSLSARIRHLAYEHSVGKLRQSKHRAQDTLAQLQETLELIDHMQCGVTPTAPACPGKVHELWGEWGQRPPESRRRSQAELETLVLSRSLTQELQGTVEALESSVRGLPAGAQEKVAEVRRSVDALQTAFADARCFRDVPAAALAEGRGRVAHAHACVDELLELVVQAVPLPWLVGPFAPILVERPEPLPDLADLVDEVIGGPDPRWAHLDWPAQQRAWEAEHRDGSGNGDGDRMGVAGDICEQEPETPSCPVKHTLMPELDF
# Target sequence (Q8WTS1 whole entry, looked up): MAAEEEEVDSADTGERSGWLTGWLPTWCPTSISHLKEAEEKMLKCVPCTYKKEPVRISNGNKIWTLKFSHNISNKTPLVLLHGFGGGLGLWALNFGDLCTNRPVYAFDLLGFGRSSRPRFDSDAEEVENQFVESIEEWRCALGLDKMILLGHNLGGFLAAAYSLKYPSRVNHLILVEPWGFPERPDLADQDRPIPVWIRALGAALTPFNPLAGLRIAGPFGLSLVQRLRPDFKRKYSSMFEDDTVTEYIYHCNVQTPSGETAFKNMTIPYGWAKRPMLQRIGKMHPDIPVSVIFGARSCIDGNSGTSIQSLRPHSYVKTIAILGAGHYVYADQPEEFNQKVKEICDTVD
# Peg3 promoter: Peg3 promoter-driven luciferase inhibitors, primary screen, cell-based, HeLa, luciferase luminescence; AID 588405, 2011; HeLa PEG-Prom luciferase reporter, overnight; inhibition, % at 20 µM; actives 1.7% (n = 360,000);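 active = inhibition of at least 50% at 20 µM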
# KKLEB tox: cytotoxicity in KKLEB CF airway cells, primary screen, cytotoxicity control for CF NF-kB inhibitor project, cell-based, uHTS, fluorescence assay plates; actives 0.36% (n = 360,000); KKLEB CF airway cells viability, ATPlite luminescence, overnight; hits give low values; cells stimulated with P. aeruginosa culture filtrate; AID 602141, 2011; activity change (cytotoxicity), % at 5 µM;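 active = corrected activity change at or below -50% at 5 µM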
# Starred values were filed as active, the others as inactive; x = no result given. Shown are actives, neighbours in structure and some others; about 3% of the full set was active somewhere.
SMILES,CF NFkB block,HIF-2a inh,TRPM1 prom inh,ABHD5-PLIN5 inh,Peg3 promoter,KKLEB tox
CC(OC(=O)CCN1C(=O)C2CC=CCC2C1=O)C(=O)c1ccc(F)cc1 (stereo unspecified),9,4,1,1,-2,1
CC/C(=N/Nc1ccccc1)c1cnnc(-c2ccccc2)n1,42,6,15,5,18,-51*
C/C(=N\NC(=O)c1cccnc1)c1cccc([N+](=O)[O-])c1,-9,3,-5,3,18,-14
Nc1ccc(OC(=O)Nc2ccc(O)cc2)cc1,2,77*,45,-17,14,1
O=C(N/N=C/c1ccc(O)c2ncccc12)c1cccc(Br)c1,32,0,65*,11,8,-12
COc1ccc(Cn2cc(CN3CC(N4CCCC4)CS3(=O)=O)nn2)cc1 (stereo unspecified),x,4,x,-2,x,x
O=C(c1ccccc1)c1c[nH]cc1-c1ccccc1,2,7,-21,-1,-6,4
CCC(C)n1c(C)nc2c(c1=O)c1nc3ccccc3nc1n2CCC1=CCCCC1 (stereo unspecified),-28,-30,8,4,77*,0
O=C(CN1CCN(Cc2ccccc2)CC1)N1CCCCCC1,-1,14,6,0,0,10
C[C@@H]1C[C@@H]2OC(=O)[C@]3(C)[C@H]2[C@@H](OC3(C)O)[C@]2(C)C(=O)C=C[C@H]12 (stereo partly specified),3,-15,0,7,3,-12
COc1ccc(/C=C/C(=O)c2ccccc2)c(OC)c1,1,-226,-45,1,-254,11
COCC1CCN(C(=O)C2CCC(=O)N(CCc3cccc(F)c3)C2)CC1 (stereo unspecified),-9,-20,-25,9,-9,11
CNC(CC(=O)c1ccc([N+](=O)[O-])cc1)C(Cl)(Cl)Cl (stereo unspecified),47,93*,90*,5,101*,-8
CC1(C)CC(Cc2ccc(C(=O)c3ccccc3)cc2)N(C(=O)OC(C)(C)C)N1 (stereo unspecified),11,-35,x,-7,4,-15
C[C@@H]1CCCCO[C@H](CN(C)Cc2ccc(C(=O)O)cc2)[C@@H](C)CN([C@H](C)CO)C(=O)c2cc(NC(=O)CCC(F)(F)F)ccc2O1,1,18,x,-5,-20,0
CCOc1ccccc1C1c2cc3c(cc2OC(C)(N2CCCC2)C1C)OCO3 (stereo unspecified),9,4,12,-4,11,-1
COC(=O)c1cnc(Nc2nc(C(N)Cc3ccc(OC)cc3)cs2)nc1C(F)(F)F (stereo unspecified),-16,10,x,-2,25,-5
O=C(N/N=C/c1ccc([N+](=O)[O-])o1)c1ccc(O)cc1,22,-58,87*,-6,-28,-4
COc1cc(NC(=O)c2cc3c(C)nc4ccccc4c3o2)cc(OC)c1OC,-45,-11,-6,7,56*,13
CCc1cccc(CC)c1NC(=O)CSc1nnc(CCC(=O)O)c(=O)[nH]1,-16,12,2,-1,-6,14
O=C(CCN1C(=O)/C(=C/c2ccc(F)cc2)SC1=S)NCCc1ccc(O)cc1,-6,13,1,0,83*,0
COc1ccc(C[C@H]2CN3C(=NC[C@@H]3Cc3ccccc3)N2CCNC(=O)CCC2CCCCC2)cc1,21,5,98*,11,99*,2
Cc1ccc(-c2ccc(CN3C(CC(C)C)C(=O)N(Cc4cn(Cc5ccco5)nn4)CCS3(=O)=O)cc2)cc1 (stereo unspecified),39,16,x,4,5,-5
CCOc1ccccc1NC(=O)COC(=O)c1cc[n+]([O-])cc1,-8,12,-4,0,18,-1
CC1CCN(CCCNC(=O)c2ccc3c(=O)n(Cc4ccc(Cl)cc4)c(=S)[nH]c3c2)CC1,15,14,26,15,114*,-13
SMILES,CF NFkB block,HIF-2a inh,TRPM1 prom inh,ABHD5-PLIN5 inh,Peg3 promoter,KKLEB tox
CN(C(=O)c1cccs1)C1(C)CCS(=O)(=O)C1 (stereo unspecified),-12,3,2,2,7,6
COc1ccc(-c2nn(-c3ccccc3)cc2/C=N/N=C(N)N)cc1OC,12,15,94*,15,104*,-14
CS(=O)(=O)N(CC(=O)NC1CCCCC1)Cc1ccc(F)cc1,-11,13,-1,-4,-3,-2
Cc1cccnc1C(NC(=O)C1CCN(CCCc2ccccc2)CC1)c1ccc(Cl)cc1 (stereo unspecified),31,7,x,7,13,-27
O=C(NC1CCCCC1)c1ccc([N+](=O)[O-])o1,32,13,44,0,47,-14
COc1ccc2nc(NC(=O)c3ccc([N+](=O)[O-])o3)sc2c1,66*,-136,14,-2,-25,-21
Cc1ccccc1Cn1cc(NC(=O)c2cc(-c3cccs3)on2)cn1,46,-26,1,6,12,-54*
Cc1cc(C)cc(NC(=O)CSc2nc(N)c(NC(=O)c3ccc(Br)o3)c(=O)[nH]2)c1,-10,11,-7,-7,21,23
CCOc1ccc(C(=O)Nc2cc(C)ccn2)cc1,8,6,33,2,38,-57*
C=CCn1cc(CN2CCC(C(=O)Nc3cccc(-c4cccc(Cl)c4)c3)CC2)c(C)n1,15,9,75*,15,-109,-7
Nc1ccccc1O,53*,-42,45,-9,-47,-3
CCC[C@@H](CN1CCC[C@H]1CN1C(N)=NC[C@@H]1Cc1ccccc1)N1C[C@@H]([C@H](C)CC)N(CCCC2CCCC2)C1=N,23,3,29,32*,7,-19
CC(=O)c1cnc(N(C)C)s1,7,15,4,4,7,-6
O=C(CNC(=O)c1cccc(F)c1)N/N=C/c1cc(Br)ccc1OC(=O)/C=C/c1ccco1,8,-11,67*,-2,31,-1
O=C(C1=C(c2ccccc2)C(=O)c2ccccc2C1=O)c1ccccc1,76*,-29,64*,-12,92*,-19
CCOC(=O)C(C#N)(Cc1ccc2ccccc2n1)Cc1ccc2ccccc2n1,3,36,-6,0,25,-2
CCOC(=O)C1CCCN(C(=O)Cn2sc3nc(C)cc(C)c3c2=O)C1 (stereo unspecified),16,5,7,64*,-22,14
